# Most compounds without a hit are left out; they make up all but 3% or so of the library.
# KLF5 inh = suppresses KLF5 promoter-driven expression; 290,000 compounds, 0.23% hits; DLD-1 KLF5 promoter-luciferase reporter, luminescence; inhibition, % at 5 µM;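 active = inhibition above a per-plate limit of that plate's mean compound inhibition plus 3 SD, cut at about 60% in these data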;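 also: 0% = DMSO wells and 100% = LY294002 at 200 µM; higher means less KLF5 promoter-driven luciferase light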
# aSyn 5UTR inh = 5' untranslated region of α-synuclein, MLPCN primary screen; alpha-synuclein 5'UTR reporter, inhibitor activity; inhibition, % (tested at 7.5 µM); 300,000 compounds, 0.82% hits; in the data active = inhibition above about 60%; inconclusive = no clear call, values can overlap the other calls;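 also: H4 neuroglioblastoma cells stably carrying SNCA 5'UTR luciferase fusion; 0% = DMSO wells and 100% = positive control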
# SKKanGAS inh = SKKanGAS growth inhibition. S. pyogenes SKKanGAS, kanamycin growth, BacTiter-Glo, 6 h. 300,000 compounds, 1.3% hits. inhibition, % at 7.5 µM. AID 1662;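 active = mean replicate score, as percent of positive control median, at least 50; inconclusive = mean below 50 but one replicate at or above 50; inactive = mean and every replicate below 50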;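 also: strain carries kanamycin resistance gene driven by streptokinase promoter and grows in 40 µg/ml kanamycin; loss of luminescence reflects streptokinase promoter inhibition or plain growth inhibition; 0% = median of DMSO wells and 100% = positive control at its reference dose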
# IEC-6 cytotox = kills IEC-6 intestinal cells in KLF5 counter-screen. IEC-6 cytotoxicity, luminescence viability. inhibition, % at 5 µM. 290,000 compounds, 0.78% hits. AID 1825; in the data active = inhibition above about 22%;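 also: 0% = plate median of test compound wells and 100% = cytotoxic reference compound wells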
# CSC inhib = blocks cancer stem cells; AID 2717; cancer stem cell-like cells viability, luminescence; 300,000 compounds, 1.1% hits; inhibition, % at 7.5 µM; in the data active = inhibition above about 75%; inconclusive = no clear call, values can overlap the other calls; tested in HMLE shEcad cells
# An asterisk follows results filed as active; ? = inconclusive; . = not tested or not shown.
SMILES,KLF5 inh,aSyn 5UTR inh,SKKanGAS inh,IEC-6 cytotox,CSC inhib
O=C(Nc1ccc(C(=O)N2CCCCC2)cc1)c1ccccc1Br,-0.2,4.8,0.0,-0.4,-2.9
O=C(Nc1ccccc1-c1nc2ccccc2[nH]1)c1sc2ccccc2c1Cl,-20.5,-29.2,64.2*,-1.4,22.8
NC(=O)c1ccsc1NC(=O)COC(=O)c1ccccn1,.,.,.,.,-25.1
CC1CCC(C(C)C)C(OC(=O)Cn2c(-c3ccc(F)cc3)[n+](C)c3ccccc32)C1 (centres undefined),-8.5,.,.,5.1,9.8
COc1ccc(C(=O)NNC(=S)NC(=O)c2cc(-c3ccccc3)nc3ccccc23)cc1,-65.9,-15.9,106.7*,4.5,-6.1
CC(C)CNC(=O)c1oc2ccccc2c1COc1ccccc1,-6.4,32.0,18.0,5.7,27.1
O=S(=O)(Nc1ccc(-n2cccc2)cc1)c1ccc(Cl)c(Cl)c1,-2.1,.,49.8*,2.9,83.9*
O=C(/C=C/c1c[nH]c2ccccc12)c1cccc2ccccc12,-9.5,-94.7,28.3,1.7,87.4*
CSCCC(NC(=O)c1ccco1)C(=O)NCC1CCCO1 (centres undefined),.,.,.,.,-11.0
Cn1cc(/C=N/n2cnc3scc(-c4ccccc4)c3c2=O)c2ccccc21,-26.8,66.4*,2.1,1.2,45.4
O=C1NCN(c2ccccc2)C12CCN(CCCC(c1ccc(F)cc1)c1ccc(F)cc1)CC2,17.6,16.3,2.9,6.4,78.5*
CCc1ccc(CN(C)Cc2nc(-c3cccc(Cl)c3)no2)nc1,-25.4,0.1,62.5*,11.4,-1.3
Oc1c(C(Nc2nc3ccccc3s2)c2ccco2)ccc2cccnc12 (centres undefined),-6.8,65.8*,107.4*,0.7,119.6*
Cc1cc(C(=O)N/N=C/c2cc([N+](=O)[O-])ccc2O)c2ccccc2n1,6.7,-5.2,92.0*,6.3,3.0
CC(C)(C)OC(=O)N1CSC[C@H]1C(=O)NC[C@H](CC(=O)O)c1ccc(Cl)cc1,-34.7,3.4,-9.1,-7.3,9.5
CC(=O)C[C@H](O)CC(=O)[C@H]1OC(=O)CCCCCCCc2ccccc21,.,.,.,.,12.9
S=C(NCCSCc1c(Cl)cccc1Cl)Nc1ccccc1,26.0,20.9,.,4.5,.
COc1ccccc1/C=N/NC(=O)c1[nH]c(C)c(C(=O)N/N=C/c2ccccc2OC)c1C,19.8,28.9,-1.9,-2.3,-10.7
O=C(/C=C/c1ccc([N+](=O)[O-])cc1)NCCc1ccccc1,3.7,21.7,-22.9,2.4,8.3
O=C(NC1CCCc2ccccc21)c1ccccc1 (centres undefined),3.0,14.9,28.1,-5.8,.
COc1ccc(Nc2nnc(SCC3CCCO3)s2)cc1 (centres undefined),-25.5,-104.7,-1.5,4.1,-1.6
COc1cc(/C=C2\SC(=S)N(CCC(=O)NC3CCCC3)C2=O)cc(OC)c1OC,-20.4,-70.6,-1.5,3.6,-5.8
Cc1ccc(S(=O)(=O)Nc2ccc3c(c2)CC(=O)N([C@H](C)CO)C[C@@H](C)[C@H](CN(C)Cc2ccc(-c4ccccc4)cc2)O3)cc1,.,.,.,.,108.5*
COc1ccc(Br)cc1CSC(=N)N,-14.1,-24.6,-2.0,5.2,-11.3
COc1cccc(C(=O)Nc2ccc(C)cc2)c1,-155.8,-127.4,5.6,10.8,4.1
SMILES,KLF5 inh,aSyn 5UTR inh,SKKanGAS inh,IEC-6 cytotox,CSC inhib
CCCCn1c(N)c(N(CC(C)C)C(=O)c2ccc(N3C(=O)CCC3=O)cc2)c(=O)[nH]c1=O,.,9.7,-0.5,.,-6.8
COc1ccc(C(=O)/C=C/c2ccc(O)cc2)cc1,-44.3,-57.1,-2.1,-0.2,23.4
Cc1cccc(C)c1N=C1SC(CC(=O)Nc2c(C)cccc2C)C(=O)N1CCc1ccccn1 (centres undefined),-8.9,67.2*,6.6,7.7,11.4
Cn1ncc([N+](=O)[O-])c1C(=O)Nc1ccc(-c2nc3ccccc3o2)cc1,-23.4,-129.5,4.4,4.3,1.6
O=C(/C=C/Nc1ccc(F)cc1Br)c1ccccc1,-103.4,69.7*,7.6,7.2,36.0
Nc1nonc1-c1nc2ccccc2n1CC(=O)N/N=C/c1ccc(-c2cccc(C(=O)O)c2)o1,-62.3,-44.9,67.8*,-5.9,.
COc1cc(/C=C/c2ccc3cccc(O)c3n2)ccc1O,-175.2,-66.6,87.7*,5.6,75.3*
COc1ccc(CCNC(=O)c2cc(-c3ccc(Cl)c(Cl)c3)oc2C)cc1,3.6,-18.8,52.8*,1.0,?
S=C(NCc1ccco1)NCC1CCCO1 (centres undefined),-52.8,16.8,-0.3,-0.5,-6.5
CCN(CC)c1ccc2cc(S(=O)(=O)c3ccc(Cl)cc3)c(=O)oc2c1,-5.8,-15.3,5.2,1.7,99.3*
CCOc1ccc(NC(=O)c2cccc(OC(=S)N3CCC(C)CC3)c2)cc1,-42.9,1.4,-3.3,5.6,14.6
COc1ccc(/C=c2/sc3n(c2=O)C(c2ccccc2OC)C2=C(N=3)c3ccccc3CC2)cc1O (centres undefined),6.4,94.3*,7.0,-2.5,64.2
Cc1cc(C)cc(N(CC(=O)NC2CCCC2)C(=O)CCC(=O)Nc2nc(C)cs2)c1,3.8,6.7,11.6,4.4,0.6
O=C1c2cccc3cccc(c23)C(=O)N1CCN1CCN(CC(O)COCc2ccc(Cl)cc2)CC1 (centres undefined),-19.7,-6.2,5.3,-4.8,82.1*
O=C(Nc1nc2c(Cl)cccc2s1)c1ccc([N+](=O)[O-])o1,-41.6,-80.3,15.3,6.1,12.5
Cc1cccc(-n2ncc3c(N4CCCc5ccccc54)ncnc32)c1,-137.2,-123.4,4.6,-3.3,76.3*
C/C(Cl)=C\Cn1c(O)c(N=NC(N)=S)c2cc(Br)ccc21,-8.0,70.1*,80.1*,30.3*,.
CCOC(=O)C1CCN(c2ncnc3c2cnn3-c2ccccc2)CC1,-4.5,9.9,-13.2,-4.5,-6.1
CC(C)C(Sc1nc(-c2ccccc2)cc(-c2ccccc2)c1C#N)C(=O)O (centres undefined),-22.5,7.2,53.3*,-0.8,47.6
CCN1CCN(c2cc3c(cc2F)c(=O)c(C(=O)O)cn3C2CC2)CC1,6.1,-27.4,103.5*,1.4,-13.8
Cc1ccc(CSc2nnc(SCC(=O)N/N=C/c3ccccc3OCC(=O)O)s2)cc1,-9.1,61.7*,1.8,-5.6,13.8
O=C(O)c1cccc2c1C(=O)c1ccc(-c3ccc(Cl)c(C(F)(F)F)c3)cc1S2(=O)=O,.,.,.,.,5.8
O=C(CCN1CCOCC1)N/N=C/c1cc([N+](=O)[O-])ccc1OC(F)F,-13.1,-29.4,3.9,4.6,-4.2
COc1cc(C(=O)NNC(=O)c2ccc3c(c2)OCCO3)cc(OC)c1OC,.,.,.,.,-13.8
C=CCSC(=C(C#N)C#N)c1cc2c([nH]1)CCCC2,-19.9,-41.3,3.1,-1.8,100.5*
CCn1cnc2c1c(=O)n(CC(=O)OC)c(=O)n2Cc1ccccc1,-38.9,19.8,-4.6,-4.0,-1.0

# Assay outcomes (PubChem)
